Data as given in PubChem BioAssay (NCI).
This is part of a sample that, as a whole, favours compounds with a hit. Of some 83,000 tested, about 20% had one in any assay.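 A percent growth of 40 corresponds to 60% growth inhibition; 0 means no net growth; -100 means all cells died. Active threshold: below 10.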 The source made the active and inactive calls.

test system: NCI-H226 lung; assay: NCI-60 one-dose screen, 48 h (100 = growth as untreated, 0 = no growth, -100 = all killed); conditions: 10 µM unless noted

Row | SMILES | growth
1 | CC(C)(C)c1ccc(C(=O)Nc2nc3ccc(O)cc3s2)cc1 | 53.5% (inactive)
2 | CC1(C)CC[C@]2(C(=O)N3CCOCC3)CC[C@]3(C)C(=CC[C@@H]4[C@@]5(C)C/C(=C/c6ccccn6)C(=O)C(C)(C)[C@@H]5CC[C@]43C)[C@@H]2C1 | 76.2% (inactive)
3 | CCO/C=N/C1=C(C#N)C(c2ccc(F)cc2)c2sc3c(C)cccc3c2O1 (centres undefined) | 54.3% (inactive)
4 | COc1cc(-c2nc(SC(C)C)n(C(C)C)c(=O)c2C#N)ccc1OCc1ccccc1 | 87.4% (inactive)
5 | CCCCCc1ccc(S(=O)(=O)Nc2cccc(-c3csc(NCCN4CCN(C)CC4)n3)c2)cc1 | 96.7% (inactive)

test system: NCI-H322M lung; assay: as above; conditions: 10 µM unless noted

Row | SMILES | growth
6 | CN1CCN(Cc2ccc(NC(=O)c3cncc(C#Cc4cnc5ccc(NCCCO)nn45)c3)cc2C(F)(F)F)CC1 | 3.42% (active)
7 | COc1cc(OC)c(S(N)(=O)=O)cc1C(C)=O | 109% (inactive)
8 | NC(N)=Nc1ccc(Oc2cccc(Nc3ccc(Br)c(C(F)(F)F)c3)c2)cn1 | -43.6% (active)
9 | NS(=O)(=O)c1ccc(-n2cc(-c3cccc(NC(=O)c4ccc(N5CCOCC5)c(C(F)(F)F)c4)c3)nn2)cc1 | 26% (inactive)
10 | CCc1cccc2c3c(sc12)C(c1ccc(OC)cc1)C(C#N)=C(/N=C/c1ccc(Cl)cc1)O3 (centres undefined) | 55.1% (inactive)
11 | COc1ccc(/C=C(\C#N)C(=O)N2c3ccccc3Sc3ccc(SC)cc32)cc1F | 90% (inactive)
12 | Cc1ccc(NC(=O)CNc2cc(C(N)=O)cc(F)c2C)c(Cl)c1 | 102% (inactive)
13 | CNC(=O)c1cc(Oc2ccc3nc(NC(=O)c4cccc(OC(F)(F)F)c4)sc3c2)ccn1 | 92.6% (inactive)
14 | O=C1CCCC2=C1C(c1c[nH]c3ccc(Br)cc13)Cc1cc(Br)ccc1N2 (centres undefined) | 54.2% (inactive)
15 | NC(N)=Nc1ccc(Nc2cccc(Nc3ccc(Cl)c(C(F)(F)F)c3)c2)cn1 | -6.68% (active)
16 | N#Cc1c(Nc2ccccc2)nn2c(-c3ccc([N+](=O)[O-])cc3)ccnc12 | 102% (inactive)
17 | O=C(CCn1c[n+](CC(=O)c2ccc(-c3ccccc3)cc2)c2ccccc21)Nc1cccc2cccnc12 | 82.8% (inactive)
18 | FC(F)(F)c1cc(Nc2cccc(Oc3ccc(NC4=NCCN4)nc3)c2)ccc1Cl | -3.79% (active)
19 | CCO/C=N/C1=C(C#N)C(c2ccc(OC)cc2)c2sc3c(CC)cccc3c2O1 (centres undefined) | 42.2% (inactive)
20 | CN(C)CCN(C)c1ccc2ncc(C#Cc3cncc(C(=O)Nc4ccc(CN5CCN(C)CC5)c(C(F)(F)F)c4)c3)n2n1 | 89% (inactive)
21 | COc1ccc(CCOc2cc3c(cc2OC)CCN(C(=O)NCc2cocn2)C3c2ccc(C)cc2C)cc1 (centres undefined) | 46% (inactive)
22 | CC(C)(C)c1ccc(C(=O)Nc2nc3ccc(O)cc3s2)cc1 | 54.8% (inactive)
23 | CCO/C=N/C1=C(C#N)C(c2ccc(F)cc2)c2sc3c(C)cccc3c2O1 (centres undefined) | 37.6% (inactive)
24 | COc1cc(-c2nc(SC(C)C)n(C(C)C)c(=O)c2C#N)ccc1OCc1ccccc1 | 64.9% (inactive)
